Experimental data reported in PubChem BioAssay (NCATS).
Records with an inconclusive call do not appear. Entries that show only a call come without a potency. Active and inactive are the calls of the source. Calls come from the whole dose curve; as a rule, active = well fitted curve in the direction sought with a large enough effect; inconclusive = small, poorly fitted or top-dose-only effect, or another doubt; inactive = no such curve, though single readings can be large; an effect the other way counts as inactive or inconclusive.

Legend:
[1] = HEK-293 Cancer Cell Toxicity qHTS against the NCATS CANVASS Library (AID 1347355); settings: outcome: dose series up to 91.4 µM; note: series mostly up to about 46 µM; nearly all actives have a fitted effect of over 65% in size
Procedure, shortened: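 Cells were seeded at 1000 per well and allowed to settle 4 hours at 37 degrees C before pin transfer of compounds as an 11-point series. Viability was read by CellTiter-Glo luminescence after 72 hours' exposure.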

[2] = HPAF-II 24hr Apoptosis Induction qHTS against the NCATS CANVASS Library (AID 1347356)
Procedure, shortened: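 HPAF-II cells (500/well) in DMEM + 10% FBS were treated with an 11-point compound series for 24 hours at 37 degrees C. Caspase-3/7 activity was then read by Caspase-Glo DEVD luminescence after 15 min.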

[3] = HEK293 18hr Apoptosis Induction qHTS against the NCATS CANVASS Library (AID 1347357)
Procedure, shortened: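 HEK293 cells (500 per well, DMEM with 10% FBS) were treated with natural products, incubated 18 hours at 37 degrees C, then caspase-3/7 activity was read by Caspase-Glo luminescence after 15 min at room temperature.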

[4] = HPAF-II 12hr Apoptosis Induction qHTS against the NCATS CANVASS Library (AID 1347358)
Procedure, shortened: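 HPAF-II cells (500/well, DMEM + 10% FBS) were exposed to compounds for 12 hours at 37 degrees C. Caspase-3/7 activity was then read by Caspase-Glo 3/7 luminescence after 15 min at room temperature.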

[5] = HEK293 24hr Apoptosis Induction qHTS against the NCATS CANVASS Library (AID 1347359)
Procedure, shortened: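 Caspase-3/7 activation measured as luminescence from the DEVD-based Caspase-Glo reagent, 15 min at room temperature, following 24-hour compound treatment of HEK293 cells.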

[6] = HPAF-II 18hr Apoptosis Induction qHTS against the NCATS CANVASS Library (AID 1347360)
Procedure, shortened: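 HPAF-II cells (500/well, DMEM + 10% FBS) were exposed to compounds for 18 hours at 37 degrees C. Caspase-3/7 activity was then read by Caspase-Glo 3/7 luminescence after 15 min at room temperature.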

[7] = HEK293 12hr Apoptosis Induction qHTS against the NCATS CANVASS Library (AID 1347361)
Procedure, shortened: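 Read-out: Caspase-Glo 3/7 luminescence (DEVD substrate), 15 min RT. Preceded by 12 h compound exposure of HEK293, 500 cells/well, 11-pt qHTS titration; doxorubicin titration as control.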

[8] = system: NAD(P)H diaphorase (Clostridium kluyveri); experiment: Diaphorse counterscreen qHTS: Assay Interference Panel against the NCATS CANVASS Library (AID 1347362)
Procedure, shortened: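 Counterscreen for coupling-enzyme interference: resorufin fluorescence from resazurin/NADH turnover, read after 5 min at room temperature. Compounds were tested over an 11-point series after 15 min dark preincubation with diaphorase in PBS-Tween.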

[9] = target: Luciferin 4-monooxygenase (Photinus pyralis) (UniProt P08659); experiment: Firefly luciferase counterscreen qHTS: Assay Interference Panel against the NCATS CANVASS Library (AID 1347363); note: series mostly up to about 57 µM
Procedure, shortened: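 Luminescence inhibition readout: compounds (11-point qHTS) sat 15 min at room temperature with substrate mix (0.013 mM luciferin and ATP), then firefly luciferase was added and signal read 5 min later.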

[10] = KB-8-5-11 Cancer Cell Toxicity qHTS against the NCATS CANVASS Library (AID 1347364); settings: outcome: dose series up to 91.4 µM; note: nearly all actives have a fitted effect of over 75% in size
Procedure, shortened: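 KB-8-5-11 cells (500/well) in DMEM + 10% FBS were exposed to compounds in an 11-point qHTS series for 72 hr at 37C, 5% CO2. Viability was read by CellTiter-Glo luminescence.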

[11] = SDT Cancer Cell Toxicity qHTS against the NCATS CANVASS Library (AID 1347365); note: nearly all actives have a fitted effect of over 60% in size; note: potency is the fitted concentration of half-maximal effect
Procedure, shortened: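 SDT canine glioma cells (500 cells/well) were exposed to compounds in an 11-point series for 72 hr at 37C, 5% CO2; viability was read as ATP content by CellTiterGlo luminescence.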

[12] = KB-3-1 Cancer Cell Toxicity qHTS against the NCATS CANVASS Library (AID 1347366); settings: outcome: dose series up to 46.1 µM; note: nearly all actives have a fitted effect of over 75% in size
Procedure, shortened: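 KB-3-1 cells (500 cells/well) in DMEM + 10% FBS were treated with compounds for 72 hr at 37C, 5% CO2. Viability was read as CellTiter-Glo luminescence after 10 minutes at room temperature.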

[13] = qHTS for ATAD5 Agonist screened against the NCATS CANVASS Library (AID 1347367);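 note: luciferase reporter driven by ATAD5 which rises upon DNA damage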
Procedure, shortened: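 HEK293T cells stably carrying an ATAD5-controlled luciferase reporter (2000 cells/well) attached for 5 hr, then received compounds in an 11-point series for 16hr at 37C. Luminescence was read after a 30 min room-temperature reagent step.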

[14] = G06 Cancer Cell Toxicity qHTS against the NCATS CANVASS Library (AID 1347368); note: series mostly up to about 46 µM; nearly all actives have a fitted effect of over 60% in size
Procedure, shortened: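 G06 dog glioma cells seeded at 500 cells/well were exposed to compounds (11-point qHTS series) for 72 hr at 37C, 5% CO2; viability read as ATP content by CellTiterGlo luminescence.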

[15] = MCF7 Cancer Cell Toxicity qHTS against the NCATS CANVASS Library (AID 1347369); settings: outcome: dose series up to 91.3 µM
Procedure, shortened: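 MCF7, 500 cells/well; cpds 11-pt qHTS; 72 hr, 37C/5% CO2; CellTiterGlo ATP luminescence.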

[16] = qHTS for ATAD5 Antagonist screened against the NCATS CANVASS Library (AID 1347370);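 note: HEK293T cells carrying an ATAD5 luciferase reporter co-treated with 10 µM 5-fluorouridine; series mostly up to about 46 µM; nearly all actives have a fitted effect of over 65% in size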
Procedure, shortened: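 HEK293T cells with a stably integrated ATAD5-controlled luciferase reporter were exposed to compounds (11-pt) alongside 10 uM 5-fluorouridine as ATAD5 stabilizer for 16hr at 37C. Viability was read by CellTiter-Fluor fluorescence, then ATAD5 by luminescence.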

[17] = J3T Cancer Cell Toxicity qHTS against the NCATS CANVASS Library (AID 1347371); settings: outcome: dose series up to 91.4 µM
Procedure, shortened: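 J3T dog glioma cells (500 cells/well) were exposed to compounds in an 11-point series for 72 hr at 37C, 5% CO2. Cytotoxicity was read as ATP content by CellTiterGlo luminescence.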

[18] = target: Nuclear receptor subfamily 1 group I member 3 (Homo sapiens) (UniProt Q14994); experiment: qHTS for Constitutive Androstane Receptor (CAR) Antagonist screened against the NCATS CANVASS Library (AID 1347372);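 note: cells stimulated with 50 nM CITCO agonist so inhibition reflects antagonism; series mostly up to about 46 µM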
Procedure, shortened: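 HepG2-CYP2B6-hCAR double-stable cells plated, 4hr attach; cpd pin-transferred; CITCO 50 nM final; 24hr 37C/5% CO2; CellTiter-Fluor 1hr (fluorescence), then ONE-Glo luminescence.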

[19] = target: Nuclear receptor subfamily 1 group I member 3 (Homo sapiens) (UniProt Q14994); experiment: qHTS for Constitutive Androstane Receptor (CAR) Agonist screened against the NCATS CANVASS Library (AID 1347373);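 note: every well also contained 1.5 µM PK11195 alongside the test compound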
Procedure, shortened: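 HepG2 cells stably expressing hCAR and a CYP2B6-2.2kb luciferase reporter were treated for 24hr at 37C with compounds (11-point qHTS) in the presence of 1.5uM PK11195. Reporter activation was read by ONE-Glo luminescence.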

[20] = 10-beta competent E. coli microbial cell viability qHTS against the NCATS CANVASS Library (AID 1347376); note: series mostly up to about 46 µM
Procedure, shortened: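 10-beta competent E. coli (0.9 OD culture diluted to 0.2 OD) exposed to compounds in an 11-point qHTS series, incubated overnight at 37C, 5% CO2. Viability read as ATP by BacTiter-Glo luminescence after 20 min at room temperature.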

Chain of Nuclear receptor subfamily 1 group I member 3 (Homo sapiens) (Q14994 whole entry, looked up): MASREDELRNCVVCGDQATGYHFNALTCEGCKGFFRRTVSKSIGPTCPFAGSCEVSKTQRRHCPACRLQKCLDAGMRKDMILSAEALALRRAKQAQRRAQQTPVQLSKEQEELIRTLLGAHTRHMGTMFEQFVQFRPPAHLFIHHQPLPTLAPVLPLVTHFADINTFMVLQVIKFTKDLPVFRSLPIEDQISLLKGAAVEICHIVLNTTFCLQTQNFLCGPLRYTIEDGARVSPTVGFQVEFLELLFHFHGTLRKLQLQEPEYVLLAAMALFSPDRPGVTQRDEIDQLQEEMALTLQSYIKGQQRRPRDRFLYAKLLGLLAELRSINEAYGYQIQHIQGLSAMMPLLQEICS
Chain of Luciferin 4-monooxygenase (Photinus pyralis) (P08659 whole entry, looked up): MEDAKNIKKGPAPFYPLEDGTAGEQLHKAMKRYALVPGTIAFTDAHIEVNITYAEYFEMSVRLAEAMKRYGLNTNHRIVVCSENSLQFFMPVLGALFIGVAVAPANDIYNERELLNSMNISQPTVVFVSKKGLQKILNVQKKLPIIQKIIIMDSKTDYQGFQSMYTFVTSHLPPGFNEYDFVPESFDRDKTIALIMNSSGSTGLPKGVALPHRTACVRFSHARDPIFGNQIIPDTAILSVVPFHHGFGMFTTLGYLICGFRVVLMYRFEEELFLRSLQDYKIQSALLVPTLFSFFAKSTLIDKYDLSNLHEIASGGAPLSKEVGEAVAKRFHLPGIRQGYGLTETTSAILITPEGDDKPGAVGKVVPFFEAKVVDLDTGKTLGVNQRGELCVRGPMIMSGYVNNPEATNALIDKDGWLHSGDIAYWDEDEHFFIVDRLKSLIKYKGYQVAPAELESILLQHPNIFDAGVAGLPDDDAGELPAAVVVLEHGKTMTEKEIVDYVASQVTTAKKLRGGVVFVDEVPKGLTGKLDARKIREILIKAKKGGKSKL

With O=C(O)Cc1c[nH]c2ccc(O)cc12 the outcome [1] was “inactive”, the outcome [2] was “inactive” and the outcome [3] was “inactive”. The outcome [4] was “inactive”, the outcome [5] was “inactive” and the outcome [6] was “inactive”. For the same compound, the outcome [7] was “inactive”, the outcome [8] was “inactive” and the outcome [9] was “inactive”. The outcome [10] was “inactive”, the Potency [11] was “inactive” and the outcome [12] was “inactive”. For the same compound, the outcome [13] was “inactive”, the outcome [14] was “inactive” and the outcome [15] was “inactive”. The outcome [16] was “inactive”, the outcome [17] was “inactive” and the outcome [18] was “inactive”. For the same compound, the outcome [19] was “inactive” and the outcome [20] was “inactive”.
For CC(=O)NCCc1c[nH]c2ccc(O)cc12, the outcome [1] was “inactive”, the outcome [2] was “inactive” and the outcome [3] was “inactive”. The outcome [4] was “inactive”, the outcome [5] was “inactive” and the outcome [6] was “inactive”. For the same compound, the outcome [7] was “inactive”, the outcome [9] was “inactive” and the outcome [10] was “inactive”. For the same compound, the Potency [11] was 1.48 µM (active), the outcome [12] was “inactive” and the outcome [13] was “inactive”. The outcome [15] was “inactive”, the outcome [16] was “inactive” and the outcome [17] was “inactive”. For the same compound, the outcome [18] was “inactive”, the outcome [19] was “inactive” and the outcome [20] was “inactive”.
